This note sets out measurements from PubChem BioAssay (NCI).

Holding throughout (assay): NCI-60 one-dose screen, 48 h (100 = growth as untreated, 0 = no growth, -100 = all killed)
Common to all, as to conditions: 10 µM unless noted

Assay [1] has as its system NCI-H23 lung.
Assay [2] relates to NCI-H226 lung.
Assay [3] concerns NCI-H322M lung.
The subject of assay [4] is HOP-62 NSCLC.
The subject of assay [5] is NCI-H460 lung.
The test system of assay [6] is HOP-92 NSCLC.
The subject of assay [7] is NCI-H522 lung.
Assay [8] concerns A549/ATCC NSCLC.
Assay [9] relates to 786-0 renal.
In assay [10] the test system is COLO 205 colon.

Compounds without any hit were thinned out: in the full panel of roughly 83,000, 20% have a hit.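 In brief: 96-well plates, 48 h treatment, single concentration, percent growth endpoint.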 Unmarked numbers belong to inactive results. Active and inactive are the calls of the source. How the source made its calls: active means growth percent below 10; inactive means the rest.

`Cc1nc(-c2cn3c(n2)-c2ccc(-c4cnn(C(C)(C)C(N)=O)c4)cc2OCC3)n(C(C)C)n1`: the growth in assay [1] was 54.5%; in [2], 32.7%; in assay [3], 2.09% (active); in assay [4], 31.2%; in assay [5], 18.7%; in [6], 0.115% (active). Also, the growth is 36.1% in [7], 8.09% (active) in assay [8], 7.76% (active) in [9] and 13.5% in assay [10].
Consider `CC(=O)OCCC/C(=C\c1ccc2ccccc2c1)[N+](=O)[O-]`, for which the growth in [1] was -42.3% (active); in assay [2], -23% (active); in assay [3] it was 83.2%; in [4], -27.5% (active); in assay [5], 64.3%; in assay [6], -90.5% (active). Besides, the growth was -80.3% (active) in [7], -72.3% (active) in assay [8], -93.4% (active) in [9] and -77.9% (active) in assay [10].
As to `Cc1cc(O)cc(-c2c(-c3ccnc(-c4cccnc4)c3)cnn2C)c1`, the growth in assay [1] is 93.6%; in [2] it was 69.5%; in [3] it was 66.6%; in assay [4], 67.2%; in assay [5], 67.4%; in assay [6], 42.7%. The growth in assay [7] was 46.9%; in [8], 78.1%; in [9] it was 67.7%; in assay [10], 84.6%.
As for `CC1(C)NC(=O)c2[nH]c3c(Cl)c(Cl)ccc3c2C1C#N` (stereo not given), the growth in assay [1] was 75.8%; in [2], 53.9%; in assay [3], 90.5%; in [4], 82.5%; in [5], 88.7%; in assay [6], 54.3%. Further, the growth in assay [7] is 67.8%; in [8] it was 80.1%; in assay [9] it was 82.6%; in assay [10] it was 92.3%.
Turning to `CCCNC(=O)c1cn2ncnc(Nc3cc(C(=O)NC4CC4)ccc3C)c2c1C`, the growth in assay [1] was 24.6%; in [2], 42.1%; in [3] it was 47.5%; in assay [4], 81.1%; in assay [5], 66.8%; in [6], 74.6%. The growth in [7] was 79.1%; in [8], 63.3%; in assay [9], 99%; in [10] it was 88.9%.
`C=C1[C@@H](O)C[C@H]2C(C)(C)C[C@H](Cl)C[C@]2(C)[C@H]1C[C@H](O)[C@H]1CC(=O)NC1=O`: the growth in assay [1] is -36.2% (active); in assay [2], -25.8% (active); in [3], -8.41% (active); in [4], -38.4% (active); in assay [5], -11.5% (active); in [6], -13.5% (active). Besides, the growth in assay [7] is -36.8% (active); in assay [8], -14.1% (active); in assay [9], -33.2% (active); in [10], -62.5% (active).
As to `Cc1cc2c(-c3nc4ccccn4c3Nc3cccc4ccccc34)c(O)c(O)cc2c(O)c1-c1c(C)cc2c(-c3nc4ccccn4c3Nc3cccc4ccccc34)c(O)c(O)cc2c1O`, the growth in [1] was 12.4%; in assay [2] it was 46.6%; in assay [3], 59.4%; in [4], 37.9%; in assay [5], 3.9% (active); in assay [6] it was 9.86% (active). Also, the growth in assay [7] is 32%; in assay [8] it was 16.1%; in [9] it was 68%; in assay [10] it was 28%.
Take `CC12O[C@H](C[C@@H](OC(=O)CCC(=O)O)[C@H]1O)n1c3ccccc3c3c4c(c5c6ccccc6n2c5c31)C(=O)NC4=O`: the growth in [1] was 12.3%; in assay [2], 9.15% (active); in [3], 34.3%; in [4], 13.5%; in assay [5], 20.2%; in assay [6], 7.85% (active). In addition, the growth is 21% in assay [7], 13.8% in assay [8], 36.8% in assay [9] and -16.4% (active) in [10].
For `Fc1ccc(NCc2cn(-c3ccccc3)nc2-c2ccc(OCc3ccccc3)cc2)cc1Cl`, the growth was 82% in assay [1]; 102% in assay [2]; 105% in assay [3]; 76.6% in assay [4]; 110% in assay [5]; 91.2% in assay [6]. Moreover, the growth in assay [7] is 58.5%; in [8] it was 83.3%; in assay [9], 88.7%; in [10] it was 100%.
For the compound `COc1ccc(C(=O)c2cc(OC)c(OC)c(OC)c2)cc1/C=C/C(=O)c1ccc(F)cc1`, the growth in assay [1] was 79.7%; in assay [2] it was 90.4%; in [3], 85.5%; in assay [4] it was 95.5%; in assay [5], 92.9%; in assay [6], 69.2%. The growth in assay [7] was 18.5%; in [8], 90.7%; in assay [9] it was 77.4%; in [10], 79.3%.
For `COc1ccc(-c2nc(N)ncc2Oc2ccccc2OC)c(O)c1`, the growth in assay [1] is 38.8%; in [2], 73.5%; in assay [3] it was 50.5%; in [4] it was 27.9%; in assay [5], 16.4%; in assay [6], 49.2%. Further, the growth was 28.7% in assay [7], 35.7% in assay [8], 37% in assay [9] and 2.73% (active) in [10].
On to `O=C(Cn1ccc2ccccc21)Nc1ccc(-c2nc3ccccc3s2)cc1`, for which the growth in assay [1] is 94%; in [2], 102%; in assay [3], 98.8%; in assay [4], 103%; in [5], 105%; in [6], 105%. The growth is 102% in assay [7], 98.3% in assay [8], 103% in assay [9] and 101% in assay [10].
As to `CN1CCN(CC(=O)Nc2ccc(-c3nc4ccccc4s3)cc2)CC1`, the growth is 82.2% in assay [1]; 96.2% in assay [2]; 77.9% in [3]; 87.3% in assay [4]; 84.7% in assay [5]; 35.7% in assay [6]. Besides, the growth in assay [7] is 58.9%; in assay [8] it was 88.6%; in assay [9], 78.7%; in assay [10], 39.7%.
Consider `CCN1CCN(Cc2ccc(NC(=O)Nc3nc(-c4cc(OC)c(OC)c(OC)c4)cs3)cc2C(F)(F)F)CC1`, for which the growth is 37.6% in assay [1]; 56.8% in [2]; 63% in assay [3]; 49.9% in [4]; -1.08% (active) in [5]; 54.4% in assay [6]. Moreover, the growth was 55.9% in assay [7], 26.1% in assay [8], -50.9% (active) in [9] and -68.4% (active) in assay [10].
Consider `CO[C@H]1C[C@@H]2CC[C@@H](C)[C@@](O)(O2)C(=O)C(=O)N2CCCC[C@H]2C(=O)O[C@H]([C@H](C)C[C@@H]2CC[C@@H](O)[C@H](OC)C2)CC(=O)[C@H](C)/C=C(\C)[C@@H](O)[C@@H](OC)C(=O)[C@H](C)C[C@H](C)\C=C/C=C/C=C/1C`, for which the growth in assay [1] was 51.3%; in assay [2], 47.9%; in assay [3], 43.7%; in assay [4], 43.8%; in assay [5] it was 31.9%; in assay [6], 41.1%. For the same compound, the growth in assay [7] was 39.4%; in assay [8], 35.1%; in assay [9] it was 42.1%; in [10] it was 44.3%.
